# Values joined by “and” are separate entries in the source; they are usually repeats but may differ in a detail not shown here. Equal entries are not always repeated. Results filed as inconclusive are left out. The source holds several records for some structures; these can differ, active in one and inactive in another. Active and inactive are the calls of the source. How the source made its calls, unless noted: active means hit-call score of the fitted dose curve at least 0.9, where 1 is the maximum; inconclusive means response in the unintended direction; inactive means score below 0.9.
# Columns and labels:
# [1] = target: Cellular tumor antigen p53 (Homo sapiens) (UniProt P04637); experiment: TOX21_p53_BLA_p2_ratio: Tox21 HCT-116 p53 Agonism Beta-lactamase Assay, Ratio, Phase 2 (AID 2283592)
# How it was run: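 Read-out is the blue/green (460/530 nm, 405 nm excitation) ratio after 2 h CCF4-AM loading, fitted as gain versus DMSO. Compounds, pinned at 217-fold dilution from DMSO stocks, stayed 16 h on HCT-116 beta-lactamase reporter cells seeded 5 h earlier.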
# [2] = TOX21_p53_BLA_p3_viability: Viability Assessment in the Tox21 HCT-116 p53 Agonism Beta-lactamase Assay, Phase 3 (AID 2283593);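 further: cells exposed to compound for 16 h before reading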
# How it was run: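 Cellular ATP was quantified by CellTiter-Glo luminescence, read after 30 min at room temperature. Beforehand, HCT116 cells (4000/well) received compound 5 h post-seeding, 217-fold diluted from DMSO, then incubated 16 h at 37C.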
# [3] = target: Cellular tumor antigen p53 (Homo sapiens) (UniProt P04637); experiment: TOX21_p53_BLA_p3_ratio: Tox21 HCT-116 p53 Agonism Beta-lactamase Assay, Ratio, Phase 3 (AID 2283596)
# How it was run: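 Cells were seeded at 4000/well, rested 5 h at 37C, then dosed with DMSO compound solutions (217-fold dilution) for 16 h. CCF4-AM substrate was loaded for 2 h at room temperature, and the 460/530 nm emission ratio was fitted for gain of signal versus DMSO.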
# [4] = TOX21_p53_BLA_p4_viability: Viability Assessment in the Tox21 HCT-116 p53 Agonism Beta-lactamase Assay, Phase 4 (AID 2283597);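 further: hits lower the luminescence signal meaning cytotoxicity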
# How it was run: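 Cytotoxicity as reduced cellular ATP (CellTiter-Glo luminescence, 30 min room temperature), measured in the same wells following the CCF4 FRET p53 reading. Human HCT-116 cells received compounds in DMSO (217-fold dilution) for 16 h.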
# [5] = target: Cellular tumor antigen p53 (Homo sapiens) (UniProt P04637); experiment: TOX21_p53_BLA_p5_ratio: Tox21 HCT-116 p53 Agonism Beta-lactamase Assay, Ratio, Phase 5 (AID 2283599)
# How it was run: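 Beta-lactamase reporter ratio (blue 460 nm over green 530 nm, 405 nm excitation) after 2 h CCF4-AM loading, in HCT-116 cells exposed 16 h at 37 C to compounds pinned at 217-fold dilution. Increases relative to DMSO baseline scored.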
# [6] = TOX21_p53_BLA_p5_viability: Viability Assessment in the Tox21 HCT-116 p53 Agonism Beta-lactamase Assay, Phase 5 (AID 2283600)
# How it was run: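 Viability came from CellTiter-Glo ATP luminescence, read after 30 min at room temperature. Before this, HCT-116 p53-bla cells (4000/well) had 16 hours of compound exposure at 37C, with DMSO stocks diluted 217-fold on transfer.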
# [7] = target: Cellular tumor antigen p53 (Homo sapiens) (UniProt P04637); experiment: TOX21_p53_BLA_p4_ratio: Tox21 HCT-116 p53 Agonism Beta-lactamase Assay, Ratio, Phase 4 (AID 2283601)
# How it was run: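 Signal is the blue/green (460nm/530nm) ratio of cleaved versus uncleaved CCF4-AM substrate, read after 2 h substrate loading. Cells were HCT116 carrying the p53-responsive beta-lactamase reporter, dosed 16 h at 37C, 5% CO2; CellTiter-Glo measured in parallel.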
# [8] = CCTE_Harrill_HTTr_Viability_MCF7: CCTE's 6-hour Cell Viability Assessment for the High-Throughput Transcriptomics (HTTr) Platform, in MCF-7 cells cultured in DMEM + 10% fetal bovine serum, Harrill Lab (AID 2284010; active means hit-call score of the fitted dose curve at least 0.9, where 1 is the maximum; inactive means score below 0.9)
# How it was run: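 Eight-point concentration series, six-hour exposure. Propidium iodide exclusion imaged to assess membrane integrity as a cytotoxicity readout; bidirectional fitting was done with DMSO as negative control and activity baseline.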
# [9] = CCTE_Harrill_HTTr_Apoptosis_MCF7: CCTE's 6-hour Apoptosis Assessment for the High-Throughput Transcriptomics (HTTr) Platform, in MCF-7 cells cultured in DMEM + 10% fetal bovine serum, Harrill Lab (AID 2284011; active means hit-call score of the fitted dose curve at least 0.9, where 1 is the maximum; inactive means score below 0.9)
# How it was run: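 High-content imaging of CellEvent Caspase 3/7 Green signal follows a six-hour exposure, with eight concentrations per chemical. MCF-7 cells grown in DMEM plus 10% fetal bovine serum; activity fitted in both directions against DMSO.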
# [10] = CCTE_Harrill_HTTr_CellCount_MCF7: CCTE's Cell Proliferation Assessment for the High-Throughput Transcriptomics (HTTr) Platform, Harrill Lab (AID 2284012);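 further: count of Hoechst-stained nuclei per well by high-content imaging in MCF-7 cells; cells exposed to compound for six hours; intended direction is loss of nuclei count meaning fewer cells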
# How it was run: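 For this full-screen endpoint, MCF-7 cultures received eight compound dilutions for six hours. Well nuclei counts from Hoechst imaging were analyzed relative to DMSO.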
# Chain of Cellular tumor antigen p53 (Homo sapiens) (P04637 whole entry, looked up): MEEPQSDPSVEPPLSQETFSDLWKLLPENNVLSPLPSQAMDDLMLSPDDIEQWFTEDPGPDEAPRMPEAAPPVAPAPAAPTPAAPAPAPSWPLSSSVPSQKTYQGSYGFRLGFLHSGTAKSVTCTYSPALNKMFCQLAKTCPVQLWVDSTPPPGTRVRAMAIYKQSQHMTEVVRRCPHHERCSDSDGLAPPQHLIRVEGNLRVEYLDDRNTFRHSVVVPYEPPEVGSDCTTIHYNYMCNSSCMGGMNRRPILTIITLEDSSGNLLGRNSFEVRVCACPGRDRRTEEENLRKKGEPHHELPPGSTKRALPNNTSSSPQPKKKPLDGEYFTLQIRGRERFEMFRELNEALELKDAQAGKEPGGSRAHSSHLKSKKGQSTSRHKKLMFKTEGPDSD
structure (smiles),measurement,setting,value
CC(C)(C)NC[C@H](O)COc1nsnc1N1CCOCC1,outcome,[1],inactive
same,outcome,[2],inactive
same,outcome,[3],inactive
same,outcome,[4],inactive
same,outcome,[5],inactive
same,outcome,[6],inactive
same,outcome,[7],inactive
same,outcome,[8],inactive
same,outcome,[9],inactive
same,outcome,[10],inactive
CC(=O)[C@]1(O)Cc2c(O)c3c(c(O)c2[C@@H](O[C@H]2C[C@H](N)[C@H](O)[C@H](C)O2)C1)C(=O)c1c(O)cccc1C3=O,AC50,[1],346 nM (active) and 263 nM (active)
same,outcome,[2],inactive
same,AC50,[3],222 nM (active) and 212 nM (active)
same,outcome,[4],inactive
same,outcome,[5],inactive
same,outcome,[6],inactive
same,AC50,[7],0.571 µM (active)
same,outcome,[7],inactive
Nc1c2c(nc3ccccc13)CCCC2,outcome,[1],inactive
same,outcome,[2],inactive
same,outcome,[3],inactive
same,outcome,[4],inactive
same,outcome,[5],inactive
same,outcome,[6],inactive
same,outcome,[7],inactive
same,outcome,[8],inactive
same,outcome,[9],inactive
same,outcome,[10],inactive
CC1C(=O)CC2C3(C)CCC2(C(C)C(=O)O)C(=O)C13 (stereo not drawn),outcome,[1],inactive
same,outcome,[2],inactive
same,outcome,[3],inactive
same,outcome,[4],inactive
same,outcome,[5],inactive
same,outcome,[7],inactive
CC[C@@H](CO)NCCN[C@@H](CC)CO,outcome,[1],inactive
same,outcome,[2],inactive
same,outcome,[3],inactive
same,outcome,[4],inactive
same,outcome,[5],inactive
same,outcome,[6],inactive
same,outcome,[7],inactive
CCOC(=O)c1c(N)sc2c1CCN(Cc1ccccc1)C2,outcome,[1],inactive
same,outcome,[2],inactive
same,outcome,[3],inactive
same,outcome,[4],inactive
same,outcome,[5],inactive
same,outcome,[6],inactive
same,outcome,[7],inactive
Nc1ccccc1O,AC50,[1],41 µM (active)
same,outcome,[2],inactive
same,AC50,[3],39.2 µM (active)
same,AC50,[4],75.4 µM (active)
same,AC50,[5],32.1 µM (active)
same,AC50,[7],35.2 µM (active)
C[C@@H]1C[C@H]2[C@@H]3C[C@H](F)C4=CC(=O)C=C[C@]4(C)[C@@]3(Cl)[C@@H](O)C[C@]2(C)[C@H]1C(=O)COC(=O)C(C)(C)C,outcome,[1],inactive
same,outcome,[2],inactive
same,outcome,[3],inactive
same,outcome,[4],inactive
same,outcome,[5],inactive
same,outcome,[7],inactive
CCC[C@@H]1C[C@@H](C(=O)N[C@@H]([C@H]2O[C@H](SC)[C@H](OP(=O)(O)O)[C@@H](O)[C@H]2O)[C@H](C)Cl)N(C)C1,outcome,[1],inactive
same,outcome,[2],inactive
same,outcome,[3],inactive
same,outcome,[4],inactive
same,outcome,[5],inactive
same,outcome,[6],inactive
same,outcome,[7],inactive
O=C(O)c1cc(O)c2c(c1)C(=O)c1cccc(O)c1C2=O,outcome,[1],inactive
same,outcome,[2],inactive
same,outcome,[3],inactive
same,outcome,[4],inactive
same,outcome,[5],inactive
same,outcome,[6],inactive
same,outcome,[7],inactive
COc1cccc2c1C(=O)c1c(O)c3c(c(O)c1C2=O)C[C@@](O)(C(=O)CO)C[C@@H]3O[C@H]1C[C@H](N)[C@H](O[C@@H]2CCCCO2)[C@H](C)O1,AC50,[1],6.79 µM (active)
same,AC50,[2],7.5 µM (active)
same,AC50,[3],7.49 µM (active)
same,AC50,[4],7.64 µM (active)
same,AC50,[5],7.29 µM (active)
same,outcome,[6],inactive
same,AC50,[7],7.58 µM (active)
Nc1ccn([C@@H]2O[C@H](CO)[C@@H](O)C2(F)F)c(=O)n1,AC50,[1],0.176 µM (active)
same,outcome,[2],inactive
same,AC50,[3],0.181 µM (active)
same,outcome,[4],inactive
same,AC50,[5],0.26 µM (active)
same,outcome,[6],inactive
same,AC50,[7],0.188 µM (active)

# Reference: PubChem BioAssay (EPA / NIEHS)
